The values below come from PubChem BioAssay (NCI).

About 83,000 compounds went through this panel and 20% of them were active in at least one assay; those are over-represented in the sample as a whole.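 Compound tested at a single concentration for 48 hours in 96-well plates; a percent growth value below 10 was scored as active.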 A number with no mark means an inactive call. Calls of active or inactive are those of the source.

The test deals with UO-31 renal. Kind of test: NCI-60 one-dose screen, 48 h (100 = growth as untreated, 0 = no growth, -100 = all killed). As to conditions: 10 µM unless noted. The protocol: Growth inhibition of the UO-31 human tumor cell line is measured as a screen for anti-cancer activity. Cells are grown in 96 well plates and exposed to the test compound for 48 hours. Compounds are tested at a single concentration, which is 10^-5 M for most compounds. The reported endpoint is percent growth (GI% or GIPRCNT), where numbers from 0 - 100% represent growth inhibition, and numbers from -100% - 0 represent cell death. For example, a value of 40 represents 60% growth inhibition. A value of 0 means no net growth occurred over the course of the experiment. A value of -40 indicates 40% of cells at the beginning of the experiment died by the end of the experiment. A value of -100 means all cells are dead at the end of the experiment.
NCI-60 Human Tumor Cell Lines Screen was performed using the standard one-dose NCI protocol, which is described in more detail at https://dtp.cancer.gov/discovery_development/nci-60/default.htm.
Compounds with GIPRCNT values below 10 were considered active. Activity score was based on GIPRCNT using the following formula: […]
Score is 0 for GIPRCNT values of 100 or above, 50 for GIPRCNT values of 0, and 100 for GIPRCNT values of -100.
`Cc1cccc(C)c1Nc1nnc(-c2ccc(F)cc2)o1`: the growth was 88.8%.

Take `COc1ccc(C2=NN(c3ccc(S(N)(=O)=O)cc3)C(c3ccc(Cl)cc3)C2)c(O)c1` (stereo not given): the growth is 60.3%.

On to `COC(=O)c1ccc(NC(=O)CSc2nc(-c3ccc(F)cc3)nc3ccccc23)cc1`, for which the growth was 82.3%.

Take `CC(C)(C)c1nc2c(s1)c1nc(N)ncc1c1ccc(NS(=O)(=O)c3c(F)cccc3F)c(F)c12`: the growth was 28.9%.

On to `c1ccc2c3c([nH]c2c1)C(c1ccc(C2NCCc4c2[nH]c2ccccc42)cc1)NCC3` (stereo not given), for which the growth is -0.102% (active).

Turning to `O=C1CCc2ccccc2N1`, the growth is 90.3%.

Consider `CNc1cccc2c1C(=O)c1cccc(N)c1C2=O`, for which the growth is 62.1%.

Take `O=c1c2ccccc2oc2ccc(OCCCCCN3CCCCCC3)cc12`: the growth was 68.1%.

Take `Nc1c(C(=O)Nc2ccccn2)sc2nc3c(cc12)CCCCC3`: the growth is 49%.

In the case of `O=C(Nc1nccs1)c1noc2ccccc12`, the growth is 86.1%.

As for `COc1ccc(-c2cs/c(=N\N=C\c3ccc(O)cc3O)n2/N=C/c2ccc(O)cc2O)cc1`, the growth was -65% (active).

Regarding `COc1cc(/C=C/C(=O)c2cccs2)ccc1OCc1ccc(Cl)nc1`, the growth is 57.2%.

For `COc1ccc(C(=S)c2cc(OC)c(OC)c(OC)c2)cc1OC(=O)CCl`, the growth was 45.5%.

On to `O=C1CCC23OC(c4ccccc4N12)C(O)C(O)C3O` (stereo not given), for which the growth was 86.9%.

On to `O=C1C(=O)c2c(nc3ccc(Br)cn23)-c2ccccc21`, for which the growth is -100% (active).

As to `NS(=O)(=O)c1ccc(N2Cc3cc(Cl)ccc3OC3=C2C(=O)N(CC2CCCCC2)C3=O)cc1`, the growth was -84% (active).

On to `CC(C)(C)c1nn(-c2ccccc2)c2c1COCN2Cc1ccc(Cl)cc1`, for which the growth is 85.2%.

With `c1ccc(-c2n(Cc3ccc4ccccc4n3)cc[n+]2Cc2ccc3ccccc3n2)cc1`, the growth is 76.5%.

Take `O=C1Nc2ccc(Cl)cc2/C1=N/c1nc(-c2ccc(F)cc2)cs1`: the growth is 50.4%.

On to `CC[C@H](Nc1ncnc2nc[nH]c12)c1nc2cccc(CC(=O)c3ccc(C(=O)NO)cc3)c2c(=O)n1-c1ccccc1`, for which the growth is 87.4%.

On to `N#CC(C#N)=C1NC(c2ccccc2)=C(c2ccccc2)C(c2ccccc2Cl)=C1C#N`, for which the growth was 96.8%.

Regarding `Cc1cc(Cl)cc(CN(Cc2ccccc2)Cc2c(O)ccc3ccccc23)c1O`, the growth was 62.2%.

For `Cc1cccc(NC(=O)c2sc3nc4c(cc3c2N)CN(Cc2ccccc2)CC4)c1C`, the growth was 51%.

In the case of `C#Cc1cccc(Nc2ncnc3ccc(NC(=O)c4ccccc4)cc23)c1`, the growth is 56%.

Turning to `CC(C)(C#N)c1cc(F)cc(C(=O)Nc2cc(Nc3ncccc3-c3ncnc4nc[nH]c34)ccc2F)c1`, the growth was 12.8%.

Take `Nc1c(C(=O)Nc2cccc3ccccc23)sc2nc3c(cc12)COCC3`: the growth was 77%.

`O=C1C(=O)c2c(nc3ccc(C(F)(F)F)cn23)-c2ccccc21`: the growth is -97.5% (active).

For `COc1ccc2nc3c(n2c1)C(=O)C(=O)c1ccccc1-3`, the growth was -64.4% (active).

`Cc1cccc(C)c1NC(=O)CN(CC(C)C)CC(O)COc1ccccc1` (stereo not given): the growth was 85.8%.

With `O=c1[nH]nc(-c2ccc(Br)cc2)c2sc(NC(=S)Nc3ccc(Cl)cc3)nc12`, the growth is 89.2%.

For `CC[C@]12C=CCN3CC[C@@]4(c5cc(NC(=O)CCC(=O)O[C@H]6CC[C@H]7[C@@H]8CC[C@H]9CC(=O)CC[C@]9(C)[C@H]8CC[C@]67C)c(OC)cc5N(C)[C@H]4[C@@](O)(C(=O)OC)[C@@H]1OC(C)=O)[C@@H]32`, the growth was 51.3%.

Turning to `COc1ccc2nc(-c3ccc(Cl)cc3)cc(-c3nnc(SCC(=O)Nc4ccc(/C(C)=N\O)cc4)o3)c2c1`, the growth was 77.8%.

In the case of `NC(=N\N=C\c1ccccc1O)/C(N)=N/N=C/c1ccccc1O`, the growth was 70.2%.

Consider `O=c1c2ccccc2oc2ccc(OCCCCCCN3CCCCCC3)cc12`, for which the growth was 41.8%.

Regarding `COCCc1n(Cc2ccc3ccccc3c2)c2ccccc2[n+]1Cc1ccc2ccccc2c1`, the growth was -18.7% (active).

`COc1cc(C(C)c2ccc3c(ccn3C)c2)cc(OC)c1OC` (stereo not given): the growth is 35.2%.

With `C=C1C(=O)O[C@H]2[C@H]1CC/C(COC(=O)c1cccnc1N)=C\CC[C@@]1(C)O[C@@H]21`, the growth is 13.3%.

`O=C(O)c1cn(C2CC2)c2cc(N3CCN(Cc4nnc(Nc5ccccc5)o4)CC3)c(F)cc2c1=O`: the growth is 92.5%.

As for `COc1ccc(-c2cc(-c3nnc(SCC(=O)Nc4ccc(/C(C)=N\O)cc4)n3-c3ccccc3)c3cc(OC)ccc3n2)cc1`, the growth is 54.7%.

As to `COc1ccc(Sc2[nH]c(C(C)=O)c3ccccc23)cc1`, the growth was 73.5%.
